Screens deposited in PubChem BioAssay by several laboratories.
Ba/F3 V617F tox – loss of viability in JAK2V617F-driven Ba/F3 cells; Ba/F3 EpoR-JAK2V617F viability, ATP luminescence; inhibition, % at 5.6 µM; hit rate 1.1% among 220,000;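 active = inhibition above the campaign mean plus 3 SD over all tested compounds, cut at about 24% in these data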;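 also: cytokine-independent growth of Ba/F3 cells driven by EpoR plus mutant JAK2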
IEC-6 tox – counter-screen for KLF5 inhibitors: cytotoxicity in IEC-6 cells; IEC-6 cytotoxicity, luminescence viability; inhibition, % at 5 µM; hit rate 0.78% among 290,000; in the data active = inhibition above about 22%
BaF3 tox – reduces parental Ba/F3 cell viability, JAK2V617F counter-screen; inhibition, % at 5.6 µM; hit rate 1.1% among 220,000; AID 1486; CellTiter-Glo ATP luminescence;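 active = inhibition above a per-campaign cutoff, the mean inhibition of all tested compounds plus 3 SD, cut at about 27% in these data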
APP 5UTR inh – APP translation inhibition. SH-SY5Y APP 5'UTR-luciferase reporter, luminescence. inhibition, % at 2 µM. hit rate 0.82% among 190,000;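 active = inhibition above a set limit, derived from the sample mean plus 3 SD, cut at about 45% in these data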
KLF5 inh – kruppel-like factor 5 inhibition; DLD-1 KLF5 promoter-luciferase reporter, luminescence; hit rate 0.23% among 290,000; inhibition, % at 5 µM; AID 1700;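 active = inhibition above a per-plate limit of that plate's mean compound inhibition plus 3 SD, cut at about 60% in these data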;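 also: higher means less KLF5 promoter-driven luciferase light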
aSyn UTR inh – 5' untranslated region of α-synuclein, MLPCN primary screen | alpha-synuclein 5'UTR reporter, inhibitor activity | inhibition, % (tested at 7.5 µM) | hit rate 0.82% among 300,000 | AID 1813; in the data active = inhibition above about 60%;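 also: H4 neuroglioblastoma cells stably carrying SNCA 5'UTR luciferase fusion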
Hits are given with their value; – = inactive; · = no result shown. This is a sample that favours compounds with a hit; in the whole collection about 2.2% have one here.

SMILES | Ba/F3 V617F tox | IEC-6 tox | BaF3 tox | APP 5UTR inh | KLF5 inh | aSyn UTR inh
Cn1c(CNC(=O)C2CCC(=O)N(CCc3cccc(F)c3)C2)nc2ccccc21 (configuration not stated) | · | – | · | · | – | –
CCn1c(C)[n+](Cc2ccccc2)c2ccc(C(=O)OC)cc21 | – | – | 37 | – | – | –
CC(=O)N(C1=C(N)C(=O)c2ccccc2C1=O)c1ccccc1 | · | – | · | · | – | 78.2
Cc1onc(-c2ccccc2)c1C(=O)NC(=S)NNC(=O)c1ccc(O)cc1 | – | – | – | – | – | –
CC(C)n1cc(/C=C/c2cc[n+](C)cc2)c2ccccc21 | · | – | · | · | – | –
Cn1cc(C(=O)N/N=C/c2c(O)ccc3ccccc23)ccc1=O | – | – | – | 50 | – | 96
O=C(O)c1ccccc1Nc1ccc([N+](=O)[O-])cc1 | 45 | – | 44 | – | – | –
O=C(NNc1c2ccccc2nc2ccccc12)c1ccc(O)cc1 | 49 | – | 65 | – | – | –
Cc1ccc(S(=O)(=O)NC2CC2)s1 | · | – | · | · | – | –
OC1(c2cccs2)CN(c2ccc(Cl)cc2)C2=[N+]1CCCC2 (configuration not stated) | – | – | 32.2 | – | – | –
CCCC(NC(=O)COc1cc2c(c3oc(=O)cc(C)c13)CCC(C)(C)O2)C(=O)O (configuration not stated) | · | – | · | · | – | –
Cc1ccc(CNc2nc3ccccc3s2)s1 | – | – | – | – | – | 78
O=S(=O)(Nc1cc(Sc2cccc3cccnc23)c(O)c2ccccc12)c1ccc(F)cc1 | – | 51 | – | 78 | – | –
O=C(Nc1ccc(S(=O)(=O)N2CCCC2)cc1)Nc1ccc(F)cc1F | · | – | · | · | – | –
Nc1ccc(N2CCCCCC2)cc1 | 43 | – | 59 | – | – | ·
Cc1ccc(NC(=O)c2ccc3c(c2)OCCO3)cc1C | · | – | · | · | – | 74
Cc1nc(NC(=O)c2ccccc2)sc1-c1csc(N)n1 | 61 | – | 69 | – | – | –
O=C(NN=C1CCCC1)c1[nH]c2ccc(Br)cc2c1-c1ccccc1 | – | – | – | · | – | ·
COC(=O)C1=C(C)NC(C)=C(C(=O)OC)C1c1ccccc1OCc1c(C)no[n+]1[O-] | 32 | – | 35 | – | – | ·
Cc1cc(NC(=O)c2ccc3c(c2)OCCO3)no1 | – | – | – | – | – | 61.8
Cc1ccccc1-n1cnc2cc(NCc3cccs3)ccc21 | – | – | – | – | – | –
CCOc1ccc(CNC(=O)C(CC)n2nc(C)n3c(cc4occc43)c2=O)cc1OC (configuration not stated) | – | – | – | – | – | –
CN(C)/C=C(\C=O)c1cccc(Cl)c1 | – | – | – | – | – | –
Cn1c(=O)c2c(nc(NN=C3CCCCC3)n2C)n(C)c1=O | – | – | – | – | – | –
C#CC[N+](C)(C)CCCCCCCCCC | 79 | – | 79 | – | – | 75
SMILES | Ba/F3 V617F tox | IEC-6 tox | BaF3 tox | APP 5UTR inh | KLF5 inh | aSyn UTR inh
COc1cc(CNCCO)ccc1OCCc1ccccc1 | · | – | · | · | – | –
CCOC(=O)c1cccc(NC(=O)/C=C/c2ccc3c(c2)OCO3)c1 | – | – | – | – | – | 106
[O-][n+]1c2cc(C(F)(F)F)ccc2c2n1CCN=C2c1ccc(Cl)cc1 | · | · | · | · | · | –
O=C(CSc1ccc(Cl)cc1)Nc1ccccc1N1CCN(C(=O)c2ccccc2)CC1 | – | – | 67.7 | – | – | –
COc1ccc(Cl)cc1NC(=O)C1CCCN(c2ncnc3c2nc2n3CCCCC2)C1 (configuration not stated) | · | – | · | · | – | –
NC(N)=N/N=C/c1ccc(OCc2ccccc2)c(OCc2ccccc2)c1 | · | – | · | · | – | 106
Cc1ccc2c(c1)C=CC(C)(C)S2=O (configuration not stated) | – | – | – | – | – | –
CC1=CC(C)(C)Nc2ccccc21 | – | – | – | – | – | 92
Cc1ccc(-n2nc3c(=O)n(CC(=O)NCc4ccc(C)o4)nc(C)c3c2C)cc1 | · | – | · | · | – | –
Cc1ccc(-c2c[n+]3c(n2-c2ccccc2)CCC3)cc1 | 82 | – | 65 | · | – | –
CCCNC(=O)CSCc1nc(-c2ccc(SC)cc2)oc1C | – | – | – | – | – | –
CC(=O)Nc1ccc(Nc2nc(C)c([N+](=O)[O-])c(N(C)c3ccccc3)n2)cc1 | – | – | – | · | – | 86
CC1CCCCC1NC(=O)NC(=O)CCl (configuration not stated) | – | – | – | – | – | –
Cn1c(=O)oc2cc(S(=O)(=O)N3CCCc4ccccc43)ccc21 | 55 | – | 45 | – | – | –
COc1cc(/C=C/c2nnc3c4ccccc4ncn23)cc(OC)c1OC | 28 | – | 43 | – | – | –
O=C(O)c1cccc(N/N=C/c2cccs2)c1 | – | – | – | – | – | 96
OC1CCNC(=S)N1c1ccccc1 (configuration not stated) | – | – | – | – | – | –
O=C(O)c1ccc(OCc2cn3ccccc3n2)cc1 | – | – | – | · | – | –
CCOc1ccccc1CNC(=O)C1CCN(c2nnc(C)c3c(C)n(-c4ccc(C)cc4)nc23)CC1 | · | – | · | · | – | 78
CSc1ccc(/C=N/Nc2cccc(C(=O)O)c2)cc1 | – | – | – | – | – | ·
CC[N+]1=C(C)C(C)(C)c2cc(C)ccc21 | 64.5 | – | 72.2 | – | – | –
Cc1ccc(N=CC=C2OC(C)(C)C(C)(C)O2)c(C)c1 | – | – | – | – | – | –
Cc1[nH]c2ccc(F)cc2c1CCN(Cc1cccnc1)C(=S)Nc1cccc(F)c1 | 31.1 | – | 28.4 | – | – | –
COc1cc(C(=O)Nc2nc(C)c(Cc3ccc4c(c3)OCO4)s2)cc(OC)c1OC | 82.2 | – | 74.0 | 86.3 | – | –
COc1ccccc1-c1ccc(SCc2cccc(C)c2)nn1 | 61 | – | 66 | – | – | –
SMILES | Ba/F3 V617F tox | IEC-6 tox | BaF3 tox | APP 5UTR inh | KLF5 inh | aSyn UTR inh
Cc1scc(C(=O)N/N=C/c2ccc([N+](=O)[O-])o2)c1C | · | – | · | · | – | 85
CC(=O)n1cc(-c2ccncc2)c2ccccc21 | – | – | – | 46 | – | –
COc1ccc(-n2nc3c(N4CCC(C(=O)NCc5cccc(C)c5)CC4)nnc(C)c3c2C)cc1 | · | – | · | · | – | 70
COc1cc(C(=O)N2CCN(c3ccc(C)cc3C)CC2)cc(OC)c1OC | 37 | 42 | 44 | 76 | – | –
Oc1c(CN2CCOCC2)cc(COCc2ccccc2)c2cccnc12 | – | – | – | 92 | – | 114
Cc1ccc2c(C(=O)CN3CC(C)CC(C)C3)c(C)[nH]c2c1 (configuration not stated) | · | – | · | · | – | –
COc1cc(OC)cc(C(=O)NCC(=O)OCC(=O)/C=C2/N(C)c3ccccc3C2(C)C)c1 | – | – | – | – | – | –
Cc1cc(N/N=C/c2ccc(O)cc2O)nc(-c2ccccc2O)n1 | – | – | – | 56 | – | 75
Cc1ccnc(NC(=O)C2CCN(S(=O)(=O)c3ccc(C)c(C)c3)CC2)c1 | · | · | · | · | · | –
CC(=O)N1CCC(=NNC(=O)c2cccs2)CC1 | – | – | 53 | – | – | –
COc1nc(OC)nc(Oc2ccc(Cl)cc2[N+](=O)[O-])n1 | – | – | – | – | – | –
CC(=O)NC(c1ccccc1)c1cc([N+](=O)[O-])c2cccnc2c1O (configuration not stated) | – | – | – | – | – | –
CCN(CC)c1ccc(Nc2cc3n(c(=O)n2)CCc2cc(OC)c(OC)cc2-3)cc1 | · | – | · | · | – | 74
